{"source": "paper PMC11995724", "about": "“Antibiotic target discovery by integrated phenotypic and activity-based profiling of electrophilic fragments” (Cell chemical biology, 2025)", "note": "Among all 3,200 compounds or so, about 75 (2%) showed an effect of 50% or more. The list comes from a sample in which strong results are over-represented; it also holds similar structures and randomly drawn compounds."}
{"test_system": "T1, S. aureus MSSA476", "T1 construct": "MSSA476", "parameters": "species or system S. aureus MSSA476 (TSB) or V. cholerae SAD30 (LB); 384-well bacterial growth screen at 25 uM, OD600 relative to DMSO control", "conditions": "relative growth, OD600, TSB; 25 µM; inhibitor", "units": {"% of control remaining": "%"}}
{"compound": "COc1ccc(N2C(=O)C=CC2=O)c(OC)c1", "note": "[10-J15, 1-(2,4-dimethoxyphenyl)-2,5-dihydro-1H-pyrrole-2,5-dione]", "% of control remaining": 121.875}
{"compound": "C=CC(=O)NCc1nc(C2CC2)cs1", "note": "[2-A19, N-[(4-cyclopropyl-1,3-thiazol-2-yl)methyl]prop-2-enamide]", "% of control remaining": 138.207}
{"compound": "COc1cc(NC(=O)C(C)Cl)cc(OC)c1", "note": "(centres unmarked) [4-I04, 2-chloro-N-(3,5-dimethoxyphenyl)propanamide]", "% of control remaining": 105.574}
{"compound": "Cc1c(C#N)c(NC(=O)CCl)n(Cc2ccco2)c1C", "note": "[4-D09, 2-chloro-N-{3-cyano-1-[(furan-2-yl)methyl]-4,5-dimethyl-1H-pyrrol-2-yl}acetamide]", "% of control remaining": 96.0457}
{"compound": "O=C(CCl)c1ccc(F)c(F)c1", "note": "[10-L13, 2-chloro-1-(3,4-difluorophenyl)ethan-1-one]", "% of control remaining": 110.313}
{"compound": "Cc1ccc(C=C(C#N)C(=O)Nc2ccccc2C(=O)O)s1", "note": "[9-K08, 2-[2-cyano-3-(5-methylthiophen-2-yl)prop-2-enamido]benzoic acid]", "% of control remaining": 38.0524}
{"compound": "Cn1cc(C(=O)CCl)nn1", "note": "[10-M19, 2-chloro-1-(1-methyl-1H-1,2,3-triazol-4-yl)ethan-1-one]", "% of control remaining": 87.5}
{"compound": "Cc1cc(C(=O)CCl)c(C)n1-c1ccccn1", "note": "[10-C16, 2-chloro-1-[2,5-dimethyl-1-(pyridin-2-yl)-1H-pyrrol-3-yl]ethan-1-one]", "% of control remaining": 117.5}
{"compound": "CC1(C)C(=O)Nc2ccc(C(=O)CCl)cc21", "note": "[10-N21, 5-(2-chloroacetyl)-3,3-dimethyl-2,3-dihydro-1H-indol-2-one]", "% of control remaining": 40.3125}
{"compound": "CC(C)CNC(=O)c1ccccc1NC(=O)CCl", "note": "[4-E04, 2-(2-chloroacetamido)-N-(2-methylpropyl)benzamide]", "% of control remaining": 88.4231}
{"compound": "CC1CCN(C(=O)CCl)c2cc(C(F)(F)F)ccc2S1", "note": "(stereo not drawn) [5-J07, 2-chloro-1-[2-methyl-7-(trifluoromethyl)-2,3,4,5-tetrahydro-1,5-benzothiazepin-5-yl]ethan-1-one]", "% of control remaining": 106.011}
{"compound": "O=C(CCl)N1N=C(c2cccs2)CC1c1ccc(F)cc1", "note": "(centres unmarked) [4-O20, 2-chloro-1-[5-(4-fluorophenyl)-3-(thiophen-2-yl)-4,5-dihydro-1H-pyrazol-1-yl]ethan-1-one]", "% of control remaining": 137.589}
{"compound": "O=C(CCl)c1ccc2[nH]c(=O)[nH]c2c1", "note": "[10-I14, 5-(2-chloroacetyl)-2,3-dihydro-1H-1,3-benzodiazol-2-one]", "% of control remaining": 100.313}
{"compound": "Cc1cc(C(=O)CCl)c(C)n1-c1cccc([N+](=O)[O-])c1", "note": "[10-B16, 2-chloro-1-[2,5-dimethyl-1-(3-nitrophenyl)-1H-pyrrol-3-yl]ethan-1-one]", "% of control remaining": 136.563}
{"compound": "C=CC(=O)N1CCC(Cn2nc(C)cc2C)CC1", "note": "[2-C17, 1-{4-[(3,5-dimethyl-1H-pyrazol-1-yl)methyl]piperidin-1-yl}prop-2-en-1-one]", "% of control remaining": 100.957}
{"compound": "CC(Cl)C(=O)NC(c1ccc(F)cc1)c1cnn(C)c1", "note": "(centres unmarked) [7-C19, 2-chloro-N-[(4-fluorophenyl)(1-methyl-1H-pyrazol-4-yl)methyl]propanamide]", "% of control remaining": 93.2496}
{"compound": "C=CC(=O)N(CC)CC(=O)N1CCCC(F)(F)C1", "note": "[2-G14, N-[2-(3,3-difluoropiperidin-1-yl)-2-oxoethyl]-N-ethylprop-2-enamide]", "% of control remaining": 112.446}
{"compound": "O=C(CCl)N[C@H](CO)Cc1ccccc1", "note": "[6-G20, 2-chloro-N-[(2S)-1-hydroxy-3-phenylpropan-2-yl]acetamide]", "% of control remaining": 109.61}
{"compound": "O=C(CCl)N1N=C(c2cccs2)CC1c1ccccc1O", "note": "(centres unmarked) [4-K20, 2-chloro-1-[5-(2-hydroxyphenyl)-3-(thiophen-2-yl)-4,5-dihydro-1H-pyrazol-1-yl]ethan-1-one]", "% of control remaining": 3.049}
{"compound": "Cl.O=C(CCl)NC1CCN(Cc2ccccc2)CC1", "note": "[5-E19, N-(1-benzylpiperidin-4-yl)-2-chloroacetamide hydrochloride]", "% of control remaining": 109.654}
{"compound": "C=CC(=O)NCC1(S(=O)(=O)CC)CC1", "note": "[3-O13, N-{[1-(ethanesulfonyl)cyclopropyl]methyl}prop-2-enamide]", "% of control remaining": 91.2495}
{"compound": "O=C(CCl)c1ccccn1", "note": "[10-J03, 2-chloro-1-(pyridin-2-yl)ethan-1-one]", "% of control remaining": 51.875}
{"compound": "Cc1cc(C(=O)CCl)c(C)n1Cc1ccc(F)cc1", "note": "[10-N17, 2-chloro-1-{1-[(4-fluorophenyl)methyl]-2,5-dimethyl-1H-pyrrol-3-yl}ethan-1-one]", "% of control remaining": 4.6875}
{"compound": "O=C(CCl)NC(Cc1cccc(O)c1)c1ccccc1", "note": "(centres unmarked) [7-N20, 2-chloro-N-[2-(3-hydroxyphenyl)-1-phenylethyl]acetamide]", "% of control remaining": 100.157}
{"compound": "CCC(c1cc(Cl)cc(Cl)c1)N(C)C(=O)CCl", "note": "(centres unmarked) [7-L10, 2-chloro-N-[1-(3,5-dichlorophenyl)propyl]-N-methylacetamide]", "% of control remaining": 75.0392}
{"compound": "Cc1nn(-c2ccccc2)c(Cl)c1C=C(C#N)C(=O)NC(C)C", "note": "[9-J17, 3-(5-chloro-3-methyl-1-phenyl-1H-pyrazol-4-yl)-2-cyano-N-(propan-2-yl)prop-2-enamide]", "% of control remaining": 77.9026}
{"compound": "Cc1ccc(NC(=O)CN2CCN(C(=O)CCl)CC2)cc1.Cl", "note": "[4-D16, 2-[4-(2-chloroacetyl)piperazin-1-yl]-N-(4-methylphenyl)acetamide hydrochloride]", "% of control remaining": 131.872}
{"compound": "CC(O)=C(C#N)C(=O)Nc1ccc(C(F)(F)F)cc1", "note": "[9-A05, 2-cyano-3-hydroxy-N-[4-(trifluoromethyl)phenyl]but-2-enamide]", "% of control remaining": 71.6105}
{"compound": "COCC(NC(=O)C(C)Cl)c1ccccn1", "note": "(centres unmarked) [6-B13, 2-chloro-N-[2-methoxy-1-(pyridin-2-yl)ethyl]propanamide]", "% of control remaining": 95.6098}
{"compound": "O=C(CCl)N1c2ccccc2Sc2ccc(Cl)cc21", "note": "[4-N07, 2-chloro-1-(2-chloro-10H-phenothiazin-10-yl)ethan-1-one]", "% of control remaining": 3.049}
{"compound": "CS(=O)(=O)N1CCc2cc(C(=O)CCl)ccc21", "note": "[10-B19, 2-chloro-1-(1-methanesulfonyl-2,3-dihydro-1H-indol-5-yl)ethan-1-one]", "% of control remaining": 0.3125}
{"compound": "CCN(CC)C(=O)c1ccc(NC(=O)CCl)cc1", "note": "[4-C05, 4-(2-chloroacetamido)-N,N-diethylbenzamide]", "% of control remaining": 84.9929}
{"compound": "CCCn1c(N)c(C(=O)CCl)c(=O)n(C)c1=O", "note": "[10-H12, 6-amino-5-(2-chloroacetyl)-3-methyl-1-propyl-1,2,3,4-tetrahydropyrimidine-2,4-dione]", "% of control remaining": 92.8125}
{"compound": "C=CC(=O)N1CCC(C(=O)N2CCN(CC(C)C)C(=O)C2C)CC1", "note": "(centres unmarked) [2-B08, 3-methyl-1-(2-methylpropyl)-4-[1-(prop-2-enoyl)piperidine-4-carbonyl]piperazin-2-one]", "% of control remaining": 92.6023}
{"compound": "Cc1ccc(C=C(C#N)C(=O)NCc2ccco2)o1", "note": "[8-P19, 2-cyano-N-[(furan-2-yl)methyl]-3-(5-methylfuran-2-yl)prop-2-enamide]", "% of control remaining": 89.6266}
{"compound": "Cc1cc(C(=O)CCl)c(C)n1CCc1ccc(Cl)cc1", "note": "[10-N16, 2-chloro-1-{1-[2-(4-chlorophenyl)ethyl]-2,5-dimethyl-1H-pyrrol-3-yl}ethan-1-one]", "% of control remaining": 5.9375}
{"compound": "CC(Cl)C(=O)NC(C)c1ccc(C(F)(F)F)nc1Cl", "note": "(centres unmarked) [7-G09, 2-chloro-N-{1-[2-chloro-6-(trifluoromethyl)pyridin-3-yl]ethyl}propanamide]", "% of control remaining": 111.774}
{"compound": "O=C(CCl)Nc1cc(-n2cnnn2)ccc1Cl", "note": "[6-A05, 2-chloro-N-[2-chloro-5-(1H-1,2,3,4-tetrazol-1-yl)phenyl]acetamide]", "% of control remaining": 78.1951}
{"compound": "COc1ccc(C2=NN(C(=O)CCl)C(c3ccc(F)cc3)C2)cc1", "note": "(centres unmarked) [4-M20, 2-chloro-1-[5-(4-fluorophenyl)-3-(4-methoxyphenyl)-4,5-dihydro-1H-pyrazol-1-yl]ethan-1-one]", "% of control remaining": 115.102}
{"compound": "CCOc1ccc(C(=O)C(C)Cl)cc1", "note": "(stereo not drawn) [10-G06, 2-chloro-1-(4-ethoxyphenyl)propan-1-one]", "% of control remaining": 80.3125}
{"compound": "Cc1ccc(C=C(C#N)C(=O)Nc2nccs2)s1", "note": "[8-P13, 2-cyano-3-(5-methylthiophen-2-yl)-N-(1,3-thiazol-2-yl)prop-2-enamide]", "% of control remaining": 93.61}
{"compound": "O=C(CCl)c1ccc(C(F)(F)F)cc1", "note": "[10-B10, 2-chloro-1-[4-(trifluoromethyl)phenyl]ethan-1-one]", "% of control remaining": 135.938}
{"compound": "O=C(CCl)c1cscn1", "note": "[10-L08, 2-chloro-1-(1,3-thiazol-4-yl)ethan-1-one]", "% of control remaining": 27.8125}
{"compound": "CC1CSc2ccccc2N(C(=O)CCl)C1", "note": "(centres unmarked) [5-H07, 2-chloro-1-(3-methyl-2,3,4,5-tetrahydro-1,5-benzothiazepin-5-yl)ethan-1-one]", "% of control remaining": 104.554}
{"compound": "N#CC(C(=O)Nc1ccc(Cl)cc1)=C(S)Nc1ccccc1", "note": "[8-H22, N-(4-chlorophenyl)-2-cyano-3-(phenylamino)-3-sulfanylprop-2-enamide]", "% of control remaining": 74.3568}
{"compound": "CCc1ccccc1NC(=O)CN(C)C(=O)C(C)Cl", "note": "(centres unmarked) [4-P05, 2-chloro-N-{[(2-ethylphenyl)carbamoyl]methyl}-N-methylpropanamide]", "% of control remaining": 90.7099}
{"compound": "C=CC(=O)N(CC)CC(=O)N1CCCC1c1ccc(F)cc1C", "note": "(centres unmarked) [2-F08, N-ethyl-N-{2-[2-(4-fluoro-2-methylphenyl)pyrrolidin-1-yl]-2-oxoethyl}prop-2-enamide]", "% of control remaining": 97.1279}
